In PubChem BioAssay AID1159580 (chemical genetic matrix, 2015):
“And” between values parts separate entries of the source, which are not always exact repeats. Identical values can stand only once. About 2,000 (36%) of roughly 5,500 compounds were called active. Roughly 18% stayed inconclusive and do not appear here. No stated cut-off is given here; in the data, active means normalized growth mostly below about 0.91 (no sharp cut-off); inconclusive means no clear call, values can overlap the other calls; inactive means mostly above about 0.92. Some of the results follow.

Experiment: chemical genetic growth profiling, strain panel (AID 1159580);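 further: tested at 20 µM; growth read once vehicle control cultures reached saturation at 30 °C; 1 = growth at the plate median or of vehicle wells; lower values mean less growth of the strain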
Settings: S. cerevisiae deletion strains, growth OD

Measured: normalized growth

CCCN(CCC)c1c([N+](=O)[O-])cc(C(F)(F)F)cc1[N+](=O)[O-]
inactive: locus YAL013W, strain DEP1, active compounds read low 1.02 | locus YAL021C, strain ccr4, active compounds read low 1 | locus YAL026C, strain drs2, active compounds read low 0.999 | locus YAL030W, strain snc1, active compounds read low 1 | locus YBL061C, strain skt5, active compounds read low 1.01 | locus YBR009C, strain hhf1, active compounds read low 0.995 | locus YBR021W, strain FUR4, active compounds read low 1.03 | locus YBR023C, strain chs3, active compounds read low 1.01 | locus YBR171W, strain sec66, active compounds read low 0.985 | locus YBR229C, strain ROT2, active compounds read low 1 | locus YBR231C, strain swc5, active compounds read low 1.02 | locus YBR279W, strain paf1, active compounds read low 1.01 | locus YCL011C, strain gbp2, active compounds read low 0.97 | locus YCL016C, strain dcc1, active compounds read low 1 | locus YCL029C, strain bik1, active compounds read low 1.01 | locus YCL061C, strain MRC1, active compounds read low 0.984 | locus YCL069W, strain vba3, active compounds read low 0.977 | locus YCR088W, strain abp1, active compounds read low 0.976 | locus YDL005C, strain med2, active compounds read low 1.01 | locus YDL035C, strain GPR1, active compounds read low 1.04 | locus YDL040C, strain nat1, active compounds read low 1 | locus YDL074C, strain BRE1, active compounds read low 1.04 | locus YDL101C, strain DUN1, active compounds read low 0.997 | locus YDL134C, strain PPH21, active compounds read low 0.995 | locus YDL185W, strain tfp1, active compounds read low 1.02 | locus YDL192W, strain arf1, active compounds read low 1.02 | locus YDR001C, strain nth1, active compounds read low 0.981 | locus YDR069C, strain doa4, active compounds read low 1.02 | locus YDR101C, strain arx1, active compounds read low 1.01 | locus YDR137W, strain rgp1, active compounds read low 0.957 | locus YDR150W, strain NUM1, active compounds read low 1.02 | locus YDR159W, strain sac3, active compounds read low 0.989 | locus YDR162C, strain NBP2, active compounds read low 1 | locus YDR195W, strain ref2 0.987 | locus YDR297W, strain sur2, active compounds read low 1 | locus YDR318W, strain mcm21, active compounds read low 1.01 | locus YDR334W, strain swr1, active compounds read low 0.994 | locus YDR335W, strain msn5, active compounds read low 1.01 | locus YDR388W, active compounds read low 1 | locus YDR392W, strain spt3, active compounds read low 0.919 | locus YDR502C, strain sam2, active compounds read low 1.02 | locus YEL003W, strain gim4, active compounds read low 0.974 | locus YEL037C, strain rad23, active compounds read low 0.988 | locus YEL061C, strain CIN8 (second series), active compounds read low 0.981 | locus YEL061C, strain CIN8, active compounds read low 1.01 | locus YER015W, strain faa2, active compounds read low 1.01 | locus YER016W, strain bim1, active compounds read low 1 | locus YER110C, active compounds read low 1.01 | locus YER111C, strain swi4, active compounds read low 0.98 | locus YER155C, strain BEM2 (second series), active compounds read low 1 | locus YER155C, strain BEM2, active compounds read low 1.01 | locus YER167W, strain BCK2, active compounds read low 0.997 | locus YFR010W, strain ubp6, active compounds read low 0.996 | locus YGL078C, strain dbp3, active compounds read low 1.01 | locus YGL086W, strain mad1, active compounds read low 1.01 | locus YGL167C, strain pmr1, active compounds read low 1.01 | locus YGL173C, strain kem1, active compounds read low 1.02 | locus YGL227W, strain vid30, active compounds read low 0.982 | locus YGL240W, strain doc1, active compounds read low 1.05 | locus YGL248W, strain PDE1, active compounds read low 0.99 | locus YGL253W, strain hxk2, active compounds read low 1.01 | locus YGR078C, strain PAC10, active compounds read low 1.02 | locus YGR135W, strain pre9, active compounds read low 1.02 | locus YGR229C, strain SMI1, active compounds read low 1.01 | locus YGR252W, strain gcn5, active compounds read low 1.05 | locus YHR013C, strain ard1, active compounds read low 1.06 | locus YHR027C, strain rpn1, active compounds read low 1.03 | locus YHR030C, strain SLT2, active compounds read low 1.01 and 0.97 | locus YHR079C, strain IRE1 (second series), active compounds read low 1.02 | locus YHR079C, strain IRE1, active compounds read low 0.979 | locus YHR094C, strain hxt1, active compounds read low 1.01 | locus YHR129C, strain ARP1, active compounds read low 0.99 | locus YHR142W, strain chs7, active compounds read low 0.975 | locus YHR200W, strain rpn10, active compounds read low 1.01 | locus YIL066C, strain RNR3, active compounds read low 1.02 | locus YIL073C, strain SPO22, active compounds read low 1.04 | locus YIL125W, strain kgd1, active compounds read low 1 | locus YIR030C, strain dcg1, active compounds read low 1.01 | locus YJL092W, strain hpr5, active compounds read low 0.976 | locus YJL095W, strain BCK1 (second series), active compounds read low 1.01 | locus YJL095W, strain BCK1, active compounds read low 0.99 and 0.98 | locus YJL115W, strain asf1, active compounds read low 0.998 | locus YJL129C, strain trk1, active compounds read low 0.96 | locus YJL134W, strain LCB3, active compounds read low 1 | locus YJL154C, strain vps35, active compounds read low 0.978 | locus YJL164C, strain tpk1, active compounds read low 0.991 | locus YJL166W, strain qcr8, active compounds read low 1.02 | locus YJL168C, strain set2, active compounds read low 1.01 | locus YJL187C, strain SWE1 (second series), active compounds read low 1.02 | locus YJL187C, strain SWE1, active compounds read low 1.01 | locus YJR043C, strain POL32, active compounds read low 1.01 | locus YJR066W, strain TOR1, active compounds read low 0.914
